Screens deposited in PubChem BioAssay by National Center for Advancing Translational Sciences (NCATS).
FEN1 inhibitor: blocks human flap endonuclease 1 | P39748 | Recombinant FEN1 flap cleavage, fluorescence, 15 min | Potency, µM (highest dose often 114 µM), actives largely listed as inhibitors | 390,000 compounds, 0.35% hits; also: nearly all actives have a fitted effect of over 65% in size
Target sequence (P39748 whole entry, looked up): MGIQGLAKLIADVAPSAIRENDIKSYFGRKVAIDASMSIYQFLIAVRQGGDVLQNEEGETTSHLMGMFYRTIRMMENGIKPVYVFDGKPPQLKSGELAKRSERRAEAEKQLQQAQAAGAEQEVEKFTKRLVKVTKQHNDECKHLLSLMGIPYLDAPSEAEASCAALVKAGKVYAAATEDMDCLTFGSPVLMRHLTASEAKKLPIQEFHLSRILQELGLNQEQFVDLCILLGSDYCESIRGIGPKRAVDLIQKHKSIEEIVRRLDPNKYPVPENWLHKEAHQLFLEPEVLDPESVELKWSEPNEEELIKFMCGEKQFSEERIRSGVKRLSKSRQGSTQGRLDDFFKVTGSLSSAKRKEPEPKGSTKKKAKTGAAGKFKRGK
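Steps: FEN1 (10 nM) dispensed; compound added by pin tool; 15 min at room temperature; substrate added to 50 nM final; reads at 0 min and 15 min; data normalized and fitted (four-parameter Hill).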
POLI inh: DNA polymerase iota (human) inhibition. Pol iota fluorescent replication assay, 10 min. Potency, µM (titrated, usually from 115 µM), usual class: inhibitors. 390,000 compounds, 1% hits. AID 588590
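Fluorescent replication assay read twice, at 0 min and 10 min after adding 50 nM (final) substrate. Enzyme (10 nM) and compounds were first incubated 15 min at room temperature; enzyme-free buffer wells were negative controls.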
Pol beta inh: DNA polymerase beta (human) inhibition | Pol beta primer extension/strand displacement, fluorescence kinetic | P06746 | Potency, µM (top dose mostly 114 µM), usual class: inhibitors | 340,000 compounds, 1.3% hits
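Reaction started by 50 nM substrate onto compound-treated Pol beta (10 nM, 15 min preincubation, room temperature); plates read at 0 min and 10 min. Normalized concentration-effect data fitted by four-parameter Hill equation.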
Pol eta inh-1: DNA polymerase eta (human) inhibition; recombinant Pol eta, fluorescent DNA replication assay; Potency, µM (top dose mostly 114 µM), hits mostly inhibitors; 390,000 compounds, 1.2% hits; AID 588591
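Pol eta (10 nM) was preincubated with compounds for 15 min at room temperature, after which fluorescent replication substrate (50 nM final) was added to start the reaction. Fluorescence was read kinetically at 0 and 10 min.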
WRN inhibitor: WRN helicase (human) inhibition; Q14191; WRN helicase unwinding, fluorescent forked duplex, kinetic; Potency, µM (titrated, usually from 114 µM), usual class: inhibitors; 360,000 compounds, 0.46% hits; also: nearly all actives have a fitted effect of over 55% in size
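WRN at 20 nM final was preincubated with compound for 15 min at room temperature; reaction started with 100 nM forked duplex oligonucleotide carrying fluorophore and quencher plus 2 mM ATP (final). Unwinding followed kinetically by red fluorescence (ex 525/em 598 nm).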
Pol kappa inh-1: DNA polymerase kappa (human) inhibition. purified Pol kappa, fluorescent DNA synthesis assay, 10 min. AID 588579. 400,000 compounds, 0.53% hits. Potency, µM (top dose mostly 107 µM), hits mostly inhibitors. Q9UBT6
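10 nM Pol kappa was preincubated with compounds for 15 min at room temperature. Reaction started with 50 nM (final) substrate. Fluorescence read kinetically at 0 and 10 min.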
GALK confirm: confirmation of human galactokinase (GALK) inhibitors. shares compounds with Pol eta inh-1. purified GALK, Kinase-Glo ATP depletion luminescence. Potency, µM (highest dose often 115 µM), most hits filed as inhibitors. 150 compounds, 70% hits. AID 2015
Target sequence (P51570 whole entry, looked up): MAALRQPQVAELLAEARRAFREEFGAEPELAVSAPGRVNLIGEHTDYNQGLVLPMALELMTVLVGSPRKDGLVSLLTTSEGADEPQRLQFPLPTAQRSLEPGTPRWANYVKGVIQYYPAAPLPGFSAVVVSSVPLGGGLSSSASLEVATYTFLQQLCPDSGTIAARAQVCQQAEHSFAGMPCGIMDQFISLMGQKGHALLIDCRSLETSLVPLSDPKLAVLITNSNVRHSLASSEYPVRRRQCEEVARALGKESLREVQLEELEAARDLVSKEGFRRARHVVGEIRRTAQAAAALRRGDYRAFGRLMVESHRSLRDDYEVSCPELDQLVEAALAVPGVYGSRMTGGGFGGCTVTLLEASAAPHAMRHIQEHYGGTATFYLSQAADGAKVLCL
Redox cycling: redox cycling activity in phenol red-HRP assay | shares compounds with Pol eta inh-1 | Phenol red-HRP H2O2 redox cycling, absorbance 600 nm | Potency, µM (highest dose often 115 µM), usual class: inhibitors | 150 compounds, 40% hits | AID 2035
HEK293 viability: reduces HEK-293 cell viability in GALK counter-screen | shares compounds with Pol eta inh-1 | HEK-293 viability, ATP luminescence (CellTiter-Glo), 24/48 h | Potency, µM (titrated, usually from 46.1 µM), usual class: inhibitors | 170 compounds, 10% hits
Pol kappa inh-2: Pol kappa (human) inhibition, cherry-pick confirmation. shares compounds with Pol eta inh-1. purified Pol-kappa, fluorescent strand-displacement substrate. Potency, µM, actives largely listed as inhibitors. 920 compounds, 76% hits. AID 720501
Pol eta inh-2: Pol eta (human) inhibition, cherry-pick confirmation. shares compounds with Pol eta inh-1. 2,600 compounds, 64% hits. Pol eta primer extension, TAMRA/BHQ fluorescence, 10 min. Potency, µM, most hits filed as inhibitors. AID 720502
Of the large screens only hits and unclear results are named; the others gave an inactive call (follow-up assays come after a bar, where shown); ! = not confirmed by another sample. Sampled rows, rich in hits. Any-hit rate of the full collection: about 2.4%. Calls follow the shape of the dose curve; as a rule, active = well fitted curve in the direction sought with a large enough effect; inconclusive = small, poorly fitted or top-dose-only effect, or another doubt; inactive = no such curve, though single readings can be large; an effect the other way counts as inactive or inconclusive.

O=C(Cn1c(O)c(/C=C2\C=Nc3ccc(Br)cc32)sc1=O)N1CCCC1	POLI inh inconclusive
O=C(Nc1ccc(N2CCOCC2)c(S(=O)(=O)Nc2ccc(Cl)cc2)c1)c1cnccn1	Pol eta inh-1 inconclusive
Cc1ccc(-c2nc(C)c(CCNC(=O)c3ccccc3Br)s2)cc1	none (no result: WRN inhibitor)
O=C(CN1C(=O)/C(=C/c2ccco2)SC1=S)NC1CCS(=O)(=O)C1 (centres undefined)	FEN1 inhibitor inconclusive, POLI inh inconclusive, Pol beta inh inconclusive, Pol eta inh-1 13µM, Pol kappa inh-1 inconclusive | Pol eta inh-2 60
COc1ccc(Br)cc1/C=C/C(=O)NC(=S)Nc1ccc(Cl)c(C(=O)O)c1	FEN1 inhibitor inconclusive, Pol eta inh-1 25.1µM | Pol kappa inh-2 inconclusive
COc1ccc(N(CCOc2ccccc2)S(=O)(=O)c2ccccc2)cc1	POLI inh inconclusive (no result: Pol beta inh)
C=CCn1c(SCC(=O)NC2CCCC2)nnc1-c1cccnc1	none
O=C(Cn1c(=O)n(Cc2ccc(C(=O)NCc3ccc4c(c3)OCO4)cc2)c(=O)c2ccccc21)Nc1ccc(F)cc1F	POLI inh inconclusive, Pol beta inh 10µM, Pol eta inh-1 79.4µM (no result: WRN inhibitor) | Pol kappa inh-2 inconclusive
CC(C(=O)N(C)C1CCS(=O)(=O)C1)N1C(=O)/C(=C/c2ccco2)SC1=S (centres undefined)	FEN1 inhibitor inconclusive, POLI inh 32µM, Pol beta inh inconclusive, Pol eta inh-1 22µM, Pol kappa inh-1 inconclusive | Pol eta inh-2 76
O=C(Oc1cccc([N+](=O)[O-])c1)c1ccc2c(=O)n3c(nc2c1)CCC3	POLI inh 39.8µM, Pol eta inh-1 28.2µM, Pol kappa inh-1 inconclusive (no result: Pol beta inh) | Pol eta inh-2 75.7
CN(C)c1cccc(C(=O)OCC(=O)Nc2nccs2)c1	POLI inh inconclusive, Pol eta inh-1 inconclusive | Pol eta inh-2 inconclusive
NS(=O)(=O)c1ccc(NC(=O)CSc2nnc(NC3CC3)s2)cc1	POLI inh 40µM, Pol eta inh-1 20µM, WRN inhibitor inconclusive, Pol kappa inh-1 inconclusive (no result: Pol beta inh) | Pol eta inh-2 67
COc1ccccc1/C=N/NC(=O)c1cccc(NC(=O)c2ccccc2Cl)c1	none
CC(=O)c1cc(-c2ccc(F)cc2)n(CCC(=O)Nc2cc(C)[nH]n2)c1C	none
O=[N+]([O-])c1cc(Br)c(O)c(/C=N/Nc2nnnn2-c2cccc3ccccc23)c1	FEN1 inhibitor inconclusive, Pol beta inh inconclusive, Pol eta inh-1 71µM, WRN inhibitor inconclusive | GALK confirm 30µM | Redox cycling inactive | HEK293 viability inactive
COc1cc(OC)cc(C(=O)O/N=C(\N)c2ccccn2)c1	none
COc1ccc(C(CC(=O)c2ccccc2)C2CCCCC2=O)cc1 (centres undefined)	none
NNC(=O)CSc1c(-c2cccs2)[nH]c2ccccc12	none
CC(=O)C1=C(C)OC(N)=C(C#N)C1c1ccncc1 (centres undefined)	none
Cc1c(Cl)cnc(NC(=O)COC(=O)c2ccncc2)c1Cl	POLI inh 50µM, Pol eta inh-1 25µM, WRN inhibitor inconclusive (no result: Pol beta inh) | Pol kappa inh-2 inconclusive
Cc1oc(C(=O)O)cc1CSCc1cc(C(=O)O)c(C)o1	POLI inh inconclusive, Pol beta inh 22.4µM, Pol eta inh-1 3.16µM, WRN inhibitor inconclusive, Pol kappa inh-1 inconclusive | Pol eta inh-2 26.9
CC(C)(C)C(=O)Nc1ccc2c(c1)C(=O)C(=O)c1ccccc1-2	FEN1 inhibitor inconclusive, POLI inh 1.41µM (no result: Pol beta inh, Pol eta inh-1, WRN inhibitor) | HEK293 viability 5.6µM
Cc1nn2c(=O)cc(COC(=O)c3ccccc3NC(=O)c3ccccc3C)nc2s1	none (no result: WRN inhibitor)
Cc1c(OC(C)C(=O)NC(Cc2c[nH]c3ccc(O)cc23)C(=O)O)ccc2c1oc(=O)c1ccccc12 (centres undefined)	FEN1 inhibitor inconclusive, POLI inh 44.7µM, Pol beta inh 2.51µM, Pol eta inh-1 20µM, WRN inhibitor inconclusive, Pol kappa inh-1 inconclusive | Pol eta inh-2 inconclusive
O=C(NCc1cccc(Br)c1)C1CCN(C(=O)c2sccc2-n2cccc2)CC1	none (no result: Pol eta inh-1, WRN inhibitor)
COc1cc(/C=C2\Oc3cc(O)ccc3C2=O)ccc1O	FEN1 inhibitor inconclusive, POLI inh inconclusive, Pol beta inh inconclusive, WRN inhibitor inconclusive
Cc1ccc2nc(SCC(=O)NCc3ccccc3Cl)nc(=O)n2c1	none (no result: Pol beta inh)
Cc1cc(S(=O)(=O)N2CCN(Cc3ccc4c(c3)OCO4)CC2)cc(C)c1N1CCCC1=O	none
CCOC(=O)c1sc(NC(=O)c2cc(-c3ccccc3C)nc3ccccc23)c(C#N)c1C	Pol eta inh-1 inconclusive, WRN inhibitor inconclusive
CC(C)c1ccc(NS(=O)(=O)c2ccc3[nH]cc(C(=O)NC4CCCCC4)c(=O)c3c2)cc1	POLI inh inconclusive, Pol beta inh 25µM, Pol eta inh-1 35µM, Pol kappa inh-1 inconclusive (no result: WRN inhibitor) | Pol kappa inh-2 19 | Pol eta inh-2 76
CC(C)(C)C(=O)Nc1nnc(SCc2cccc(F)c2)s1	none
Cc1ccc(C)c(-c2nnc(NC(=O)CCS(=O)(=O)c3ccccc3)o2)c1	none (no result: Pol beta inh)
NS(=O)(=O)c1ccc(CCNC(=O)CSc2ccsc2[N+](=O)[O-])cc1	POLI inh inconclusive, Pol eta inh-1 22.4µM, Pol kappa inh-1 inconclusive | Pol eta inh-2 inconclusive
Cc1nc(Nc2nc(-c3ccccc3)cc(=O)[nH]2)nc2ccccc12	FEN1 inhibitor 25µM, Pol eta inh-1 inconclusive (no result: Pol beta inh) | Pol eta inh-2 inconclusive
COc1ccc(CC(=O)N/N=C/c2ccc(-c3cccc(C(=O)O)c3)o2)cc1OC	POLI inh inconclusive, Pol beta inh 12.6µM, Pol eta inh-1 10µM, Pol kappa inh-1 79.4µM | Pol kappa inh-2 11.9 | Pol eta inh-2 19
